Test results taken from PubChem BioAssay (NCI).
About 79,000 compounds went through this panel and 15% of them were active in at least one assay; those are over-represented in the sample as a whole. A number with no mark means an inactive call. Calls of active or inactive are those of the source. Rule as the data show it: active = growth inhibition above about 70%; inactive = the rest.

Legend:
[1] = NCI Yeast Anticancer Drug Screen. Data for the rad50 strain (AID 155);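 also: 0% = growth of vehicle-only cultures of the same strain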; conditions: S. cerevisiae rad50 strain growth inhibition, hits give high values
Method in brief: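 Growth of the mutant yeast was measured after compound exposure and referenced to vehicle-treated cultures.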

[2] = NCI Yeast Anticancer Drug Screen. Data for the mec2-1 strain (AID 157); conditions: S. cerevisiae mec2-1 strain, hits give high values
Method in brief: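 Readout is yeast growth inhibition, normalised to vehicle-treated controls, in the mec2-1 strain exposed to compound.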

[3] = NCI Yeast Anticancer Drug Screen. Data for the sgs1 mgt1 strain (AID 161);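 also: 0% = growth of cultures given vehicle only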; conditions: S. cerevisiae sgs1 mgt1 strain, hits give high values
Method in brief: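 Percent growth inhibition was derived by comparing compound-exposed mutant yeast with vehicle-exposed cultures. The strain carries alterations in DNA damage repair.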

[4] = NCI Yeast Anticancer Drug Screen. Data for the cln2 rad14 strain (AID 165);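 also: 0% = growth equal to vehicle treated cultures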; conditions: S. cerevisiae cln2 rad14 strain, hits give high values
Method in brief: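 Relative to vehicle controls, growth inhibition of compound-treated cln2 rad14 yeast was recorded.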

[5] = NCI Yeast Anticancer Drug Screen. Data for the bub3 strain (AID 167); conditions: S. cerevisiae bub3 mutant strain, hits give high values
Method in brief: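 Whole-cell yeast assay. The mutant strain was incubated with compounds, and growth inhibition was determined by comparison with vehicle-treated cells.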

[6] = NCI Yeast Anticancer Drug Screen. Data for the mlh1 rad18 strain (AID 175); conditions: S. cerevisiae mlh1 rad18 strain growth inhibition, hits give high values
Method in brief: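 Test agents were incubated with a yeast strain of defined genotype (DNA damage repair defect). Inhibition of growth was derived by comparison with vehicle-exposed cultures.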

[7] = at 5.0 µM (retest, dose inferred, filed as 0.5)
[8] = at 50.0 µM (retest, dose inferred, filed as 5.0)

Row | Compound | growth inhibition [1, 7] | growth inhibition [1, 8] | growth inhibition ([1]; at 50.0 µM) | growth inhibition [2, 7] | growth inhibition [2, 8] | growth inhibition ([2]; at 50.0 µM) | growth inhibition [3, 7] | growth inhibition [3, 8] | growth inhibition ([3]; at 50.0 µM) | growth inhibition [4, 7] | growth inhibition [4, 8] | growth inhibition ([4]; at 50.0 µM) | growth inhibition [5, 7] | growth inhibition [5, 8] | growth inhibition ([5]; at 50.0 µM) | growth inhibition [6, 7] | growth inhibition [6, 8] | growth inhibition ([6]; at 50.0 µM)
1 | NC(=O)c1ccc(C(=O)Nc2ccc([As](=O)(O)O)cc2)cc1 | 30% | 21% | -3.85% | 6% | 3% | -26.7% | 22% | 3% | -43.2% | 2% | -14% | 49.4% | -7% | 1% | -13.1% | 11% | 9% | -15.9%
2 | NC(=O)/C=C/c1ccc([As]=O)cc1 (configuration not stated) | 1% | 25% | 97.8% (active) | 1% | 22% | 98.7% (active) | 0% | 34% | 99.3% (active) | 9% | 3% | 96.5% (active) | 4% | 37% | 98.7% (active) | 5% | 39% | 99% (active)
3 | O=C([CH-]C(=O)c1ccccc1)c1ccccc1.O=C([CH-]C(=O)c1ccccc1)c1ccccc1.O=C([CH-]C(=O)c1ccccc1)c1ccccc1.[Cl-].[Zr+4] | 36% | 89% (active) | 87.5% (active) | 38% | 83% (active) | 67.3% | 45% | 93% (active) | 86.7% (active) | – | – | – | 62% | 93% (active) | 89.7% (active) | 29% | 93% (active) | 87.8% (active)
4 | CN(Cc1ccccc1)CC(O)c1cccc(I)c1 (configuration not stated) | -3% | 18% | 49.5% | -3% | 9% | 11.3% | -2% | 36% | 51.6% | 1% | 11% | 31.6% | 0% | 35% | 56.2% | -4% | 24% | 27.2%
5 | CC(Br)C(=O)C(CCN(C)C)(c1ccccc1)c1ccc(Br)s1 (configuration not stated) | -9% | 13% | 4% | -9% | -6% | 0.55% | -25% | 10% | 0.8% | -12% | 2% | 80.6% (active) | – | – | – | -6% | 14% | 11.9%
6 | CCOC(=O)C(Cl)Cl | -1% | 0% | -32.4% | 3% | -2% | -2.7% | 0% | -2% | -5.25% | -2% | -4% | -39.8% | 1% | -5% | -18.3% | 2% | -2% | 33.4%
7 | COC1OC(CO)C(O)C(O)[CH]1[Hg][Cl] (configuration not stated) | 99% (active) | 99% (active) | 99% (active) | 99% (active) | 99% (active) | 99% (active) | 100% (active) | 100% (active) | 99% (active) | – | – | – | 99% (active) | 99% (active) | 98.8% (active) | 99% (active) | 99% (active) | 98.8% (active)
8 | Clc1ccc2c(c1)C(c1ccccc1Cl)=NCC(SCCN1CCOCC1)=N2 | 56% | 94% (active) | 96.8% (active) | 29% | 92% (active) | 93.6% (active) | 63% | 98% (active) | 89.7% (active) | – | – | – | 48% | 93% (active) | 95.6% (active) | 52% | 95% (active) | 91.5% (active)
9 | CC(=N\O)/C(C)=N/O.CC(=N\O)/C(C)=N/O.CC(=N\O)/C(C)=N/O.CC(=N\O)/C(C)=N/O.[CH3-].[CH3-].[Co].[Co] | 15% | 25% | 46.5% | 8% | 17% | 24.6% | 21% | 18% | 30.1% | 11% | 24% | 2.8% | – | – | – | 14% | 39% | 63.6%
10 | O=C([CH-]C(=O)c1ccccc1)c1ccccc1.O=C([CH-]C(=O)c1ccccc1)c1ccccc1.O=C([CH-]C(=O)c1ccccc1)c1ccccc1.[OH3+].[Y+3] | 46% | 99% (active) | 91.6% (active) | 42% | 100% (active) | 93.5% (active) | 53% | 100% (active) | 94.1% (active) | – | – | – | 63% | 84% (active) | 92.5% (active) | 56% | 100% (active) | 91.5% (active)
